Laboratory results reported in PubChem BioAssay AID2314 (National Center for Advancing Translational Sciences (NCATS), 2010).
Several values for one entry are separate records, joined by “and”; a condition that tells them apart may be missing. Equal values may be shown once. About 37,000 (12%) of roughly 300,000 compounds were called active. Cut-off read from the data, not from the text of the source: active = max response mostly above about 13% (no sharp cut-off); inactive = mostly below about 14%. Shown is part of a subset that was picked to be rich in actives.

assay: Cycloheximide Counterscreen for Small Molecule Inhibitors of Shiga Toxin; details: cell reporter, cycloheximide protein synthesis inhibition counterscreen; hits give high values; note: read at 38.3 µM for the half of the compounds with a filed dose; 0% is about no effect

| Compound | max response |
| --- | --- |
| COc1ccc(S(=O)(=O)N2CCN(C(=O)NC3CCCCC3)CC2)cc1 | 1.04% (inactive) |
| Cc1cc(CNC(=O)c2cccc([N+](=O)[O-])c2)c2ccccc2n1 | 18.3% (inactive) |
| O=C(O)c1ccc(COCC(F)(F)F)cc1 | -3.85% (inactive) |
| CCCCOC(=O)CCCc1ccc([N+](=O)[O-])cc1[N+](=O)[O-] | -1.18% (inactive) |
| COC(=O)COc1cccc2c(=O)n(CC(=O)NCc3ccccc3)ccc12 | -1.91% (inactive) |
| NC(=O)Nc1ccccc1C(=O)NCCc1ccccc1 | 63.4% (active) |
| Cc1cc(SCc2c(F)cccc2Cl)nc(=O)[nH]1 | 6.03% (inactive) |
| COc1ccccc1C(=O)NC(CCSC)C(=O)NNC(=O)c1csc(N2CCOCC2)n1 (stereo not drawn) | -1.29% (inactive) |
| CCOc1ccc(C2C3=C(CCCC3=O)N(CC(=O)O)C3=C2C(=O)CCC3)cc1 | -3.14% (inactive) |
| OC(COc1ccc(CN2CCSCC2)cc1)CN1CCCCC1 (stereo not drawn) | 0.684% (inactive) |
| CC1CCCCC1NC(=O)C1CCCN1S(=O)(=O)c1cccc2nsnc12 (stereo not drawn) | 3.55% (inactive) |
| COc1ccc(C(=O)COC(=O)CNC(=O)c2cccs2)cc1Br | -4.46% (inactive) |
| COc1ccc(-c2cc(=O)c3c(O)cc(O[C@@H]4O[C@H](CO[C@@H]5O[C@@H](C)[C@H](O)[C@@H](O)[C@H]5O)[C@@H](O)[C@H](O)[C@H]4O)cc3o2)cc1O | -0.55% (inactive) |
| O=c1c2c(-c3ccccc3)ccnc2[nH]n1-c1ccccc1 | 9.85% (inactive) |
| COc1ccc(C(=O)Nc2cccc(S(C)(=O)=O)c2)cc1 | -2.97% (inactive) |
| CCOC(=O)c1ccc(NC(=O)Cn2cnc3cc(C)c(C)cc32)cc1 | 6.04% (inactive) |
| Cc1csc(Nc2ccc(Cl)cc2)[n+]1-c1ccc(Cl)cc1 | 8.25% (inactive) |
| CCN(C(=O)c1cc([N+](=O)[O-])ccc1NCc1cccnc1)c1ccccc1 | -3.46% (inactive) |
| COc1cc(C(=O)N2CCN(C3CCC(C)CC3)CC2)cc(OC)c1OC (stereo not drawn) | -0.901% (inactive) |
| COc1ccccc1C1CCN(c2ccc([N+](=O)[O-])cn2)CC1 | 4.09% (inactive) |
| O=C(CN(c1ccccc1)S(=O)(=O)c1ccc(Cl)cc1)Nc1ccccc1C(=O)N1CCCC1 | -1.5% (inactive) |

| Compound | max response |
| --- | --- |
| COc1ccccc1Cc1nc(-c2ccc(C)cc2)no1 | 35.3% (active) |
| O=C(Cc1c(F)cccc1Cl)Nc1ncc([N+](=O)[O-])s1 | 32.7% (active) |
| CCNC(=O)CC1C(=O)N(c2ccc(OC)cc2)C(=S)N1CCc1ccncc1 (stereo not drawn) | -6.33% (inactive) |
| CC(=O)Nc1ccc(-c2csc(NC=C3C(=O)OC(C)(C)OC3=O)n2)cc1 | 19.8% (inactive) |
| CCn1nccc1C(=O)Nc1ccc(S(=O)(=O)NC23CC4CC(CC(C4)C2)C3)cc1 | 9.31% (inactive) |
| C(=N/N1CCN(c2ccccc2)CC1)/c1cccs1 | 36.9% (active) |
| CCn1c(SCC(=O)Nc2nccs2)nnc1-c1ccncc1 | -3.78% (inactive) |
| CCC(=O)Nc1ccc2nn(-c3ccc(F)cc3)nc2c1 | 48.7% (active) |
| Cc1ccc(C(=O)Nc2ccc3c(c2)OCO3)cc1S(=O)(=O)N1CCCCC1 | 19.6% (active) |
| Cc1cccc(-c2noc(CCC(=O)NC3CCCC3)n2)c1 | 2.28% (inactive) |
| O=C(Nc1nnc(SCc2ccccc2)s1)c1ccco1 | 23.3% (active) |
| COc1ccc(CN2CCC(c3nc4ccc(Cl)cc4[nH]3)CC2)cc1 | -5.26% (inactive) |
| CCn1nc(C)c(/C=N/NC(=O)Cc2ccc(Cl)cc2)c1C | 27.9% (active) |
| COC(=O)Cc1ccc(Oc2ncc(C(F)(F)F)cc2Cl)cc1 | 10.3% (inactive) |
| COc1ccc(C(=O)Oc2cc(/C=N/NS(=O)(=O)c3ccc(C)cc3)ccc2OC)cc1 | 1.6% (inactive) |
| CCOC(=O)C1(CCOc2ccccc2)CCN(C(=O)c2cncs2)CC1 | 1.41% (inactive) |
| CCCCNC(=O)N(O)C1N(/N=C/c2ccc(N(C)C)cc2)C(=S)SC1(C)C (stereo not drawn) | -1.87% (inactive) |
| COc1cc2ccccc2cc1C(=O)Nc1ccc(N2CCOCC2)cc1 | 8.83% (inactive) |
| CC(C)C(=O)Nc1ccc2c(c1)oc1ccccc12 | 67% (active) |
| COc1ccc(C2/C(=C(/O)c3ccc4c(c3)CC(C)O4)C(=O)C(=O)N2Cc2ccncc2)cc1 (stereo not drawn) | -3.17% (inactive) |
| COc1ccc(OC)c(NC(=O)Cc2cccs2)c1 | 5.9% (inactive) |

| Compound | max response |
| --- | --- |
| Cc1cccc(C)c1NC(=O)c1ccc(CN2CCc3ccccc3C2)cc1 | -1.05% (inactive) |
| O=C(O)Cc1csc(-c2cccc(Oc3ccccc3)c2)n1 | -1.21% (inactive) and 2.4% (inactive) |
| Cn1c(CSCC(=O)Nc2ccccc2)nnc1SCc1ccccc1 | 1.76% (inactive) |
| CCCCOc1ccc(-c2nnc(-c3ccco3)o2)cc1 | 28.1% (active) |
| O=C(Cn1cnc2cc([N+](=O)[O-])ccc2c1=O)NC(=O)NCc1ccccc1 | 5.35% (inactive) |
| O=C(Nc1ccc(-c2cscn2)cc1)C1CCCN(Cc2ccc(CO)o2)C1 (stereo not drawn) | 10.2% (inactive) |
| O=C(CN1C(=O)CSC1=O)N1CCCC(Nc2ccc(F)cc2)C1 (stereo not drawn) | -1.37% (inactive) |
| CC(C)(C)C1CCC(C(=O)NCC(c2cccs2)N2CCOCC2)CC1 (stereo not drawn) | 1.44% (inactive) |
| CC(=O)N1CCN(CC(=O)Nc2ccc(C)c(F)c2)CC1 | -6.08% (inactive) |
| COc1ccccc1OC(C)C(=O)Nc1ccc(S(=O)(=O)Nc2nccs2)cc1 (stereo not drawn) | -6.41% (inactive) |
| COc1ccc(OC)c(S(=O)(=O)N2CCCC(C(=O)NCCc3ccccc3)C2)c1 (stereo not drawn) | 8.7% (inactive) |
| Cc1ccccc1NC(=O)CN1C(=O)N/C(=C\c2cccn2-c2cccc(C(=O)O)c2)C1=O | -9.3% (inactive) |
| CCn1c(SCC(=O)N/N=C/c2ccncc2)nc2ccccc21 | -1.38% (inactive) |
| COC(=O)c1ccc(NC(=S)Nc2cccc(C)n2)cc1 | 10.2% (inactive) |
| CCOC(=O)C1=C(CN2CCc3ccccc32)NC(=O)NC1c1ccc(Cl)cc1 (stereo not drawn) | 15.3% (inactive) |
| CCCc1cc(=O)oc2cc(OCC(=O)Nc3ccc(CN4CCOCC4)cc3)c(Cl)cc12 | -3.2% (inactive) |
| CCOc1ccccc1CNS(=O)(=O)c1cc(-c2cc(C)no2)ccc1C | 5.17% (inactive) |
| Cc1ccc(N(CC(=O)NCC2CCCO2)C(=O)CNS(=O)(=O)c2ccc(Cl)cc2)cc1 (stereo not drawn) | -3.88% (inactive) |
| O=c1c([N+](=O)[O-])cccn1Cc1ccc(F)cc1Cl | -5.4% (inactive) |
| CN(C)/C=C(/C(=O)c1ccc(F)cc1)S(=O)(=O)c1ccc(F)cc1 | 27.7% (active) |
| COc1cc(-c2c(-c3ccc4c(c3)OCO4)noc2C)ccc1F | 31.7% (active) |
